C diff HTS – C. difficile growth inhibitors, primary screen, HTS; Clostridium difficile clinical isolate growth, OD600, 24 h; hits give low values; growth activity, negative = inhibition, % at 16 µg/mL (by protocol); 86,000 tested, 0.25% active; AID 1259249, 2017;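 active = mean growth activity at or below -80% and every replicate also at or below -80%; inconclusive = mean at or below -80% but some replicate above -80%; inactive = mean growth activity above -80%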;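 note: 0% = DMSO wells and -100% = levofloxacin 16 µg/mL wells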
T cruzi growth-1 – T. cruzi intracellular proliferation inhibitors, primary screen, cell-based, beta-gal Tulahuen parasites, NIH3T3 host, luminescence; T. cruzi beta-gal in NIH3T3, GalScreen luminescence, 90 h; inhibition, % at 8.34 µM; 77,000 tested, 5.9% active; AID 624255, 2012;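 active = mean inhibition above about 93%, with at least 55% of replicates each passing it, limit read from the data, passing the limit was not always enough; inconclusive = only one of those two conditions holds; inactive = neither condition holds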
Pf Dd2 growth – P. falciparum Dd2 growth inhibitors, primary screen, SYBR Green fluorescence, single dose replicates; 72 h; hits give low values; activity change, % at 10 µM; 94,000 tested, 2.3% active; in the data active = activity change below about -80%; inconclusive = no clear call, values can overlap the other calls
T cruzi growth-2 – T. cruzi intracellular proliferation inhibitors, confirmation, cell-based, NIH3T3 host, beta-gal parasite, luminescence, cherry-pick | shares compounds with T cruzi growth-1 | T. cruzi beta-gal in NIH3T3, GalScreen luminescence, 90 h | inhibition, % at 8.35 µM | 5,600 tested, 72% active;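 active = mean replicate inhibition above about 95% and at least 55% of replicates individually reaching it, limit read from the data; inconclusive = only one of the two criteria is met; inactive = neither criterion is met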
T cruzi growth-3 – inhibitors of intracellular T. cruzi replication, confirmation, NIH3T3 host cells, beta-gal parasites, cherry-pick, set 2 | shares compounds with T cruzi growth-1 | T. cruzi beta-gal in NIH3T3, GalScreen luminescence, 90 h | inhibition, % at 2.09 µM | 5,600 tested, 21% active;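 active = mean inhibition above about 95%, with at least 55% of replicates also reaching it, limit read from the data; inconclusive = meets just one of the two conditions; inactive = meets neither condition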;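 note: plate controls were neutral control median for no effect and positive control median for full effect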
3T3 cytotox – cytotoxicity in mouse NIH/3T3 fibroblasts, confirmation, cytotoxicity control for T. cruzi proliferation inhibitor project, cell-based, cherry-pick, single point; shares compounds with T cruzi growth-1; NIH/3T3 viability, CellTiter-Glo ATP luminescence, 90 h; cytotoxicity (signal decrease), % at 8.35 µM; 5,600 tested, 14% active;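 active = mean signal decrease across replicates above about 35% based on untreated-well scatter, with enough replicates individually passing, limit read from the data; inconclusive = no rule stated though some were filed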;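 note: 0% = median of neutral control wells and 100% = median of positive control wells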
3T3 cytotox 2 – NIH/3T3 fibroblast cytotoxicity, confirmation, cytotoxicity control, cell-based, cherry-pick, single point, set 2; shares compounds with T cruzi growth-1; AID 651744, 2012; inhibition, % at 24.9 µM; NIH/3T3 viability, CellTiter-Glo ATP luminescence, 90 h; 5,600 tested, 56% active;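 active = mean loss of cell viability signal at or above a set limit, and enough replicates individually reaching it; inconclusive = meets only the mean limit or only the replicate share; inactive = meets neither condition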;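 note: 0% = median of neutral control wells and 100% = median of positive control wells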
Starred values were filed as active, the others as inactive; ? = inconclusive; . = no result given; ! = a repeat was not active. Compounds with a hit are over-represented: about 6.7% of the library has one in this group of screens.

SMILES	C diff HTS	T cruzi growth-1	Pf Dd2 growth	T cruzi growth-2	T cruzi growth-3	3T3 cytotox	3T3 cytotox 2
COc1ccc(CN(C)C[C@@H]2Oc3c(NC(=O)C4CCOCC4)cccc3C(=O)N([C@@H](C)CO)C[C@H]2C)cc1	2	11	8	.	.	.	.
C[C@@H]1CN([C@@H](C)CO)C(=O)c2cc(/C=C/c3ccccc3)cnc2O[C@H]1CN(C)S(=O)(=O)c1ccccc1F	0	123*	-48	108*	81	23	?
C[C@@H]1CN([C@H](C)CO)C(=O)c2c(c3ccccc3n2C)-c2ccccc2CO[C@H]1CN(C)C(=O)c1cc(Cl)cc(Cl)c1	78	.	-31	.	.	.	.
O=C(Nc1ccccc1)N1CCCCN2[C@@H](CO)[C@@H](c3ccc(-c4ccncc4)cc3)[C@@H]2C1	0	?	26	91	69	9	19
COc1cccc(S(=O)(=O)N[C@H]2CC[C@H](CCNC(=O)Cc3ccncc3)O[C@@H]2CO)c1	-2	3	12	.	.	.	.
C[C@@H]1CCCCO[C@@H](CN(C)Cc2ccc3c(c2)OCO3)[C@@H](C)CN([C@@H](C)CO)C(=O)c2cc(NC(=O)Nc3ccc(C(F)(F)F)cc3)ccc2O1	-37	?	-56	98*	114*	?	57*
C[C@@H]1CN([C@H](C)CO)C(=O)c2cc(NS(=O)(=O)c3ccc(Cl)cc3)ccc2O[C@@H](C)CCCCO[C@H]1CN(C)Cc1ccc2c(c1)OCO2	.	106*!	-71	97*	107*	20	104*
COc1ccc2c3c(n(C)c2c1)[C@H](CO)N(C)CC31CCN(S(=O)(=O)c2cn(C)cn2)CC1	.	.	-12	.	.	.	.
C[C@@H]1CN([C@H](C)CO)S(=O)(=O)c2ccc(C#Cc3ccccc3)cc2O[C@@H]1CN(C)C	9	28	-65	.	.	.	.
COc1ccccc1CNC(=O)C[C@H]1CC[C@H]2[C@@H](COC[C@H](O)CN2Cc2cccc(-c3ccncc3)c2)O1	2	120*	.	98*	79	3	24
C[C@@H]1CN([C@@H](C)CO)S(=O)(=O)c2ccc(C#CCN(C)C)cc2O[C@@H]1CN(C)Cc1ccc(F)cc1	-1	61	-54	.	.	.	.
Cc1ccc(S(=O)(=O)N[C@H]2C=C[C@@H](CC(=O)N3CCN(c4ccccc4)CC3)O[C@@H]2CO)cc1	-4	-15	2	.	.	.	.
Cc1cccc(-c2ccc([C@@H]3[C@@H](CO)N4CCCCN(C(=O)c5ccc6c(c5)OCO6)C[C@H]34)cc2)c1	0	106*	3	104*	35	26	103*
CO[C@H]1CN(C)C(=O)c2cc(NC(=O)Nc3ccccc3)ccc2OC[C@H](C)N(C(=O)CN(C)C)C[C@H]1C	-2	-57	21	.	.	.	.
CO[C@H]1CN(C)C(=O)c2cc(NC(=O)C3CCC3)ccc2OC[C@@H](C)N(Cc2cccnc2)C[C@@H]1C	.	103*	12	62	-6	8	6
CCCN(C)C[C@H]1Oc2cc(C3=CCCC3)ccc2S(=O)(=O)N([C@H](C)CO)C[C@@H]1C	.	-5	-64	.	.	.	.
C[C@@H]1CCCCO[C@@H](CN(C)C(=O)C2CCCCC2)[C@H](C)CN([C@H](C)CO)C(=O)c2cc(NC(=O)Nc3ccc(F)cc3)ccc2O1	-2	90	-49	.	.	.	.
CN(C)CC(=O)N1[C@@H](C#N)[C@@H](c2ccc(C#CC3CCCCC3)cc2)[C@@H]1CO	7	42	14	.	.	.	.
COc1ccc(CN(C)C[C@@H]2OCCCC[C@H](C)Oc3ccc(NC(=O)Nc4ccc5c(c4)OCO5)cc3C(=O)N([C@@H](C)CO)C[C@@H]2C)cc1	.	102*	-69	100*	91	68*	80*
C[C@@H]1CCCCO[C@@H](CN(C)C(=O)Nc2ccccc2)[C@H](C)CN([C@H](C)CO)C(=O)c2cc(NS(=O)(=O)c3ccccc3)ccc2O1	.	.	-57	.	.	.	.
Cc1cccc(S(=O)(=O)N2CCCCN3[C@H](CO)[C@@H](c4ccc(C#CC(C)C)cc4)[C@H]3C2)c1	3	?	-42	102*	?	27	103*

Screening data: PubChem BioAssay, Broad Institute
